Source: PubChem BioAssay (National Center for Advancing Translational Sciences (NCATS))
A selection: hits, their analogues and other compounds. The true share with any hit is near 12%.
SARS PLpro yeast: SARS-CoV PLP inhibition in yeast; S. cerevisiae expressing SARS-CoV PLpro, growth rescue; Potency, µM (highest dose often 32.9 µM), without a hit: top-dose activity, positive = growth rescue, usual class: activators; actives 0.19% (n = 330,000); calls by dose curve; further: 0% is about no effect; nearly all actives have a fitted effect of over 55% in size
Pf growth 48h: P. falciparum growth inhibition at 48 hours (one generation). AID 504832. P. falciparum luciferase growth in erythrocytes, 48 h. Potency, µM (series often up to 28.7 µM), without a hit: at the highest dose activity change, negative = inhibition, hits mostly inhibitors. actives 5.9% (n = 310,000); further: on the % scale 0 is the no-effect control and ±100 the full control effect
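Here the parasites carry a stable luciferase gene and grow inside erythrocytes in Albumax-based RPMI medium with compound for one erythrocytic cycle. Activity is scored as loss of luminescent signal.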
Sm TGR block: S. mansoni TGR enzyme inhibition | Potency, µM (highest dose often 114 µM), for the others: at the highest dose activity change, negative = inhibition, actives largely listed as inhibitors | purified TGR, DTNB reduction, TNB absorbance 405 nm | AID 485364 | actives 3% (n = 360,000) | Q962Y6; further: on the % scale 0 is the no-effect control and ±100 the full control effect; nearly all actives have a fitted effect of over 60% in size
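TGR 20 nM + NADPH 100 uM (dispensed conc.), cpd preinc 15 min RT; start with NADPH (500 uM addition) then DTNB (15 mM addition). Kinetic TNB absorbance, 405 nm filter. Four-parameter Hill fit across titration.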
Pf growth 96h: P. falciparum growth inhibition at 96 hour, primary screen for plastid delayed-death inhibitors; P. falciparum luciferase reporter growth, 96 h; Potency, µM (titrated, usually from 28.7 µM), for the others: at the highest dose activity change, negative = inhibition, usual class: inhibitors; actives 6.9% (n = 320,000); AID 504834; further: on the % scale 0 is the no-effect control and ±100 the full control effect
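Two-generation exposure (96 h) targets delayed-death phenotype. Reporter parasites carrying integrated firefly luciferase, in red cells at 2% hematocrit and 0.05% parasitemia final, kept at 37 C, 5% CO2; luminescence loss indicates inhibition.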
* marks the source's active call; other numbers are inactive results; ? = inconclusive; nt = no result shown; [ ] = another dose, or the depositor's remark. Unless noted, the call rests on the fitted dose curve; in most records, active means well fitted curve in the direction sought with a large enough effect; inconclusive means small, poorly fitted or top-dose-only effect, or another doubt; inactive means no such curve, though single readings can be large; an effect the other way counts as inactive or inconclusive. Potency means the concentration at half of the fitted maximal effect.

SMILES	SARS PLpro yeast	Pf growth 48h	Sm TGR block	Pf growth 96h
CC(C)CCNC(=O)c1c(N)n(CC2CCCO2)c2nc3ccccc3nc12 (centres undefined)	-40.5%	nt	-0.5%	3.0%
CC[C@@H]1CCCCc2ccccc2[C@H](C(=O)C[C@H](O)CC(C)=O)OC1=O	-2.1%	nt	nt	nt
CC(=O)Nc1ccc(/C(C)=N\NC(=O)c2ccc(-c3ccccc3)cc2)cc1	-0.5%	0.657µM*	0.4%	?
Cc1ccc2c(c1)c(C)c(C)n2CC(O)CN1CCOCC1 (centres undefined)	-12.4%	11.7µM*	-12.4%	36.3%
O=C1N=C(N2CCN(c3ccccc3)CC2)S/C1=C\c1ccco1	-4.8%	-28.0%	22.4µM*	0.0%
CCn1cc(C2=NOC(C(=O)Nc3ccc4c(c3)OCO4)C2)c(C)n1 (centres undefined)	0.9%	?	12.9%	0.522µM*
O=C1N=C(N2CCN(c3ccccc3)CC2)S/C1=C/c1ccco1	-2.9%	?	?	?
COc1cc(OC)c(NS(=O)(=O)c2ccc3c(c2)NC(=O)CCS3)cc1Cl	nt	nt	-8.5%	nt
CCCCN1C(=O)/C(=C2/Sc3ccccc3N2C)S/C1=N\c1ncn[nH]1	-0.7%	7.38µM*	55.4%	39.8%
CCOc1ccccc1NC(=O)C1CCN(S(=O)(=O)Cc2ccccc2)CC1	nt	nt	-3.3%	nt
NC(=O)C1CCN(CCS(=O)(=O)c2ccc(Cl)cc2)CC1	-1.5%	9.7%	44.7µM*	8.3%
N#CC(C#N)=Cc1ccc(-c2ccccc2F)o1	23.4%	46.3%	3.98µM*	?
CCOc1ccc(NC(=O)NC2CCCc3ccccc32)cc1 (centres undefined)	3.6%	4.9%	1.1%	16.2%
Cc1ccc(S(=O)(=O)N2CCN(C(=O)c3cc4c(s3)CCCC4)CC2)c(C)c1	1.2%	?	4.9%	?
COCCCNC(=O)/C(C#N)=C/c1c(N2CCN(c3ccccc3)CC2)nc2c(C)cccn2c1=O	0.0%	13.1µM*	35.5µM*	10.4µM*
COc1cc(NC(=O)CSc2nc3[nH]ncc3c(=O)n2-c2ccccc2C)cc(OC)c1OC	1.2%	10.4µM*	-9.1%	6.1%
Cc1ccccc1C(=O)N1CCN(c2ccc(NC(=O)c3ccc4c(c3)OCCO4)cc2)CC1	?	?	11.7%	?
CCCCCCCCCn1ccc(=N)cc1	0.6%	0.165µM*	4.7%	?
NC1=NC(=O)/C(=C/c2ccccc2OS(=O)(=O)c2ccccc2)S1	17.9%	10.4µM*	5.1%	-2.7%
CCc1ccc(NS(=O)(=O)c2ccc3[nH]cc(C(=O)NC4CCCC4)c(=O)c3c2)cc1	nt	nt	-8.7%	nt
COc1ccccc1NC(=O)c1sc2ncn(Cc3cccc4ccccc34)c(=O)c2c1C	-20.4%	12.1%	-7.2%	9.28µM*
COc1cc(C(=O)/C=C/c2cccnc2)ccc1O	-2.3%	0.0%	?	0.0%
O=[N+]([O-])c1ccccc1CNCCc1c[nH]c2ccccc12	-4.7%	2.94µM*	-16.8%	-29.3%
CSc1ccccc1OCc1cc(C(=O)NCCN2CCCc3ccccc32)no1	-4.9%	?	-20.4%	9.3%
COc1ccc(C(=O)c2oc3ccccc3c2NC(=O)COc2ccccc2)cc1	nt	nt	59.6%	nt
SMILES	SARS PLpro yeast	Pf growth 48h	Sm TGR block	Pf growth 96h
CCOc1ccc(-c2[nH]ncc2Oc2cccc(OC)c2)c(O)c1	-35.7%	?	17.3%	?
O=C(Nc1nc2n(n1)C(c1ccccc1)C=C(c1ccccc1)N2)c1ccccc1 (centres undefined)	nt	nt	6.31µM*	nt
O=C(c1ccc(S(=O)(=O)Cc2ccccc2Cl)c([N+](=O)[O-])c1)N1CCOCC1	-2.0%	?	11.2µM*	8.1%
Cc1ccc(NC(=O)c2cccc(NC(=O)N3CCSc4ncccc43)c2)cc1Cl	nt	nt	6.0%	nt
CCOc1ccc2nc3c(cc2c1)CN(CCOC)C(=NC)S3	8.9%	?	-1.0%	2.08µM*
CCC(CC)C(=O)Nc1nnc(S(=O)(=O)N2CCCc3ccccc32)s1	1.7%	-10.4%	-25.3%	14.7µM*
CN(C)S(=O)(=O)c1ccc2[nH]cc(/C=C/c3nc4ccccc4c(=O)n3-c3ccccc3)c2c1	1.6%	9.28µM*	-13.8%	?
COc1cc(NC(=O)c2ccc(Cl)cc2)c(Cl)cc1NC(=O)c1cccnc1	0.1%	35.7%	7.1%	22.3%
O=Cc1ccc(N2N=C(c3ccccc3)CC2c2ccccc2)cc1 (centres undefined)	-2.0%	-18.2%	8.3%	-0.8%
CCCOC(=O)c1ccc(S(N)(=O)=O)o1	5.7%	8.7%	-21.3%	7.38µM*
O=C1NC(c2cccc(Br)c2)=N/C1=C\c1ccco1	-18.2%	42.2%	79.4µM*	81.8%
Cc1cc(C)c(Cn2c3ccccc3c3cnn(CC(=O)N4CCCCC4)c(=O)c32)c(C)c1	nt	nt	-11.3%	nt
CCOC(=O)c1c(-c2ccccc2)oc2ccc(OCC)cc12	-2.2%	-0.4%	4.2%	-25.9%
Cc1ccc2c(Cn3ccnc3)cc(=O)oc2c1C	0.9%	-9.8%	-1.4%	12.4%
CCCCn1c(=O)[nH]c(=O)c2c1nc(-c1ccc(OCCC)c(OCC)c1)n2CCOC	-4.8%	9.28µM*	11.0%	?
Cc1ccc2oc(=O)c3cc(C(=O)N(Cc4ccccc4)C(C)C)sc3c2c1	nt	nt	4.6%	nt
COc1ccc(CSC(=N)N)cc1[N+](=O)[O-]	-8.8%	nt	11.1%	1.7%
Cc1ccc(C2(O)CC(C)N(C)CC2C)cc1 (centres undefined)	4.0%	3.8%	-25.8%	?
Cc1cc(C)cc(NS(=O)(=O)c2ccc3c(c2)CCCN3C(=O)C2CCC2)c1	nt	nt	0.4%	nt
CCCCN(C(C)=O)C1CC(=O)N(c2ccc(OCCC)cc2)C1=O (centres undefined)	2.1%	0.1%	-1.3%	52.1%
c1coc(-c2nn3c(-c4ccco4)nnc3s2)c1	-4.9%	8.1%	14.1µM*	?
Cc1ccccc1OC(=O)c1cccnc1	2.0%	7.5%	2.4%	?
N=c1c(C(=O)NCc2ccc(F)cc2)cc2c(=O)n3ccccc3nc2n1Cc1cccnc1	-4.6%	nt	2.0%	5.86µM*
CCOc1ccccc1C1C(C(=O)N2CCCCC2)=C(C)Nc2nc3ccccc3n21 (centres undefined)	nt	nt	-0.1%	nt
CCC(C)NC(=O)c1c(N)n(CCCOC)c2nc3ccccc3nc12 (centres undefined)	-1.9%	?	0.0%	2.33µM*
CCN=c1sc2ccccc2n1CC(O)COc1ccccc1 (centres undefined)	8.2%	?	-7.9%	nt
CC(/C=N/NC(=O)c1nnn(-c2nonc2N)c1CN1CCCCC1)=C\c1ccccc1	-4.2%	?	-4.0%	9.28µM*
CCOc1ccc(OCC(O)CNC2CCN(Cc3ccccc3)CC2)cc1 (centres undefined)	2.6%	2.62µM*	-3.3%	2.33µM*
Cc1cccc(OCC(=O)NCCCNC(=O)c2ccco2)c1	8.2%	-28.3%	8.8%	-16.5%
